# Results taken from the supplement of paper PMC11732987, “Enantioselective OTUD7B fragment discovery through chemoproteomics screening and high-throughput optimisation” (Communications Chemistry, 2025).
# Compound: COc1cccc(CN(C)C(=O)CCl)c1
# Assay: log2 ratio of Biotin-Ahx-Ub-VS probe labelling (compound/DMSO); higher = less target engagement, active = hit call of the paper (q ≤ 0.05, log2 ratio ≤ -1)
# Conditions: compound concentration: 50uM; treatment time: 3 h
# Experimental: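 Round 2 competitive ABPP in HEK293T lysate. Compounds were tested at 50 and 200 µM for 3 h, followed by Biotin-Ahx-Ub-VS enrichment and diaPASEF LC-MS/MS. Values are the average log2 ratio (compound/DMSO) from an unpaired t-test (n=3 treated, n=26 DMSO).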
# Chain of UniProt Q6GQQ9 (Q6GQQ9 whole entry): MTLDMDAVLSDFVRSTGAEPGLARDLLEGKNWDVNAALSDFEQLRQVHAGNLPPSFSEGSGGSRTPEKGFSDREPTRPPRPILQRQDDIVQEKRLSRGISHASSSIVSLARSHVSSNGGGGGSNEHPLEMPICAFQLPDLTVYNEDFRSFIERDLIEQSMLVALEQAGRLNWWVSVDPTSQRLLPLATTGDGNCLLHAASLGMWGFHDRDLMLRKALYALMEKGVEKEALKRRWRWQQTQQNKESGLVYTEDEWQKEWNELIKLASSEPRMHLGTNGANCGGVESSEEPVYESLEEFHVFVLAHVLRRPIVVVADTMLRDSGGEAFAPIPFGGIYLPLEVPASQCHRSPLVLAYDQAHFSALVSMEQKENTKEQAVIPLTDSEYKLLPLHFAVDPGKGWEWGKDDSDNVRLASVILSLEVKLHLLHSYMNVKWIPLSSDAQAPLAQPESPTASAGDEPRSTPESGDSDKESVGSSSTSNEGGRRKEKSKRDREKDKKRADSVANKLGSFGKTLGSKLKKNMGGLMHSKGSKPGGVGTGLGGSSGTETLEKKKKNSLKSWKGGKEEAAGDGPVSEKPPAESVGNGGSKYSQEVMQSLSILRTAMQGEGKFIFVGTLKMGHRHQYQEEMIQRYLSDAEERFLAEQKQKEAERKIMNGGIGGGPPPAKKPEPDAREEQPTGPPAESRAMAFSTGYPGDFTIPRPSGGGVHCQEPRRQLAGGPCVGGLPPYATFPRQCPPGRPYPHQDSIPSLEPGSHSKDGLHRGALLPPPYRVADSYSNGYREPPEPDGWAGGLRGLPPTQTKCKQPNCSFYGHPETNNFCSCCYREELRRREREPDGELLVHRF
# Chain of UniProt O94966 (O94966 whole entry): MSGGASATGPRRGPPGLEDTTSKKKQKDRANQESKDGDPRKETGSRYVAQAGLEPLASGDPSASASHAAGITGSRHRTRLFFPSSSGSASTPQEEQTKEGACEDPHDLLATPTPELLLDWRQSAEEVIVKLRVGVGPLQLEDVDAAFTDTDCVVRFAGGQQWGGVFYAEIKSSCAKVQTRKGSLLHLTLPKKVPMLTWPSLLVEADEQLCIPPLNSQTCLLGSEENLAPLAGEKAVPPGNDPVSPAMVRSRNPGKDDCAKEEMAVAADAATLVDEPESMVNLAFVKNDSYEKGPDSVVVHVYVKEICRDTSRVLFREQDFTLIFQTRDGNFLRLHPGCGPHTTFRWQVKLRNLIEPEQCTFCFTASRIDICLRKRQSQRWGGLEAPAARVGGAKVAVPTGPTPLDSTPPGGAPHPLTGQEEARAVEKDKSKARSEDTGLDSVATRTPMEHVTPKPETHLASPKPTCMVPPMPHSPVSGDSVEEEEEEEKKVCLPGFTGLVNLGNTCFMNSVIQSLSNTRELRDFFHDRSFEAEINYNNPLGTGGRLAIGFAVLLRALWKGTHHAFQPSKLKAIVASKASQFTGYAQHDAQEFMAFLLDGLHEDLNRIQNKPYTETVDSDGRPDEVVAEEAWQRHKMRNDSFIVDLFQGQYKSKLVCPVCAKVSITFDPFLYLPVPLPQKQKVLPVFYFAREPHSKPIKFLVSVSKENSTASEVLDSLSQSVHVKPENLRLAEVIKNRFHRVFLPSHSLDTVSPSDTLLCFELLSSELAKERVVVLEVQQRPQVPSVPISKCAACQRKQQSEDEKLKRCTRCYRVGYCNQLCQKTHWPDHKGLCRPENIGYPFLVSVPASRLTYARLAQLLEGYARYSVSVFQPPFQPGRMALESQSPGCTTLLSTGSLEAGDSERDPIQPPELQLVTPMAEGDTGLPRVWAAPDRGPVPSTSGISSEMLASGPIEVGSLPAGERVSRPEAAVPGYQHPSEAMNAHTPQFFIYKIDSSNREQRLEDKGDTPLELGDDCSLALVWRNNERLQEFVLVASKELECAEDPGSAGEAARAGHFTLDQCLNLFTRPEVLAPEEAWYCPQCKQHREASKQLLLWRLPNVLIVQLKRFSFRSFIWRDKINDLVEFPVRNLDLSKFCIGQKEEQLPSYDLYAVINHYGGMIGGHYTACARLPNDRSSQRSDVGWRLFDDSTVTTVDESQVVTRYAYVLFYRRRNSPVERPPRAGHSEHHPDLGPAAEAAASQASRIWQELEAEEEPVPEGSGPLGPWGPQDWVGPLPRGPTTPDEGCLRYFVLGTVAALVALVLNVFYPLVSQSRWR
# Chain of UniProt Q70EL2 (Q70EL2 whole entry): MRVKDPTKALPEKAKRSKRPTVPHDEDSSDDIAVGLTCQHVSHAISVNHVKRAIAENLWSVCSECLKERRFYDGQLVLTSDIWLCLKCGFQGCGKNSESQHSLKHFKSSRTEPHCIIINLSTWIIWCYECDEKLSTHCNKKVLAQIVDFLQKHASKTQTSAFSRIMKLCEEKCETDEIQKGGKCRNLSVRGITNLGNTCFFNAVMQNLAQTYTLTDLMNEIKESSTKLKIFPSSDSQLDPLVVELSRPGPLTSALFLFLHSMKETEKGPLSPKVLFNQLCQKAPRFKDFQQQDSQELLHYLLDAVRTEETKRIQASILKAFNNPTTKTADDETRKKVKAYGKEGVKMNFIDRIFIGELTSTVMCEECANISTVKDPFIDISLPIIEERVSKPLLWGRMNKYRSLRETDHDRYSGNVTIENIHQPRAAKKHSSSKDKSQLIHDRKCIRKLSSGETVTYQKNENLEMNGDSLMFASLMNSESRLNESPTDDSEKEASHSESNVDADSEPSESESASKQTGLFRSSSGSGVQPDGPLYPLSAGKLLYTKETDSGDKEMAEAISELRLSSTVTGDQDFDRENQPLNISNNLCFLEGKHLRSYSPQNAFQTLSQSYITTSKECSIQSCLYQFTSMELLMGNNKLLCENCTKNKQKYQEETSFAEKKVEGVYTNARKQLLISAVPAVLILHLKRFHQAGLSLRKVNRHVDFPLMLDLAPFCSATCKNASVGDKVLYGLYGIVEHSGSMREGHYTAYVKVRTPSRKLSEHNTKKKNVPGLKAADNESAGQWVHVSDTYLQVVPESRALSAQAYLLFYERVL
# Chain of UniProt Q86UV5 (Q86UV5 whole entry): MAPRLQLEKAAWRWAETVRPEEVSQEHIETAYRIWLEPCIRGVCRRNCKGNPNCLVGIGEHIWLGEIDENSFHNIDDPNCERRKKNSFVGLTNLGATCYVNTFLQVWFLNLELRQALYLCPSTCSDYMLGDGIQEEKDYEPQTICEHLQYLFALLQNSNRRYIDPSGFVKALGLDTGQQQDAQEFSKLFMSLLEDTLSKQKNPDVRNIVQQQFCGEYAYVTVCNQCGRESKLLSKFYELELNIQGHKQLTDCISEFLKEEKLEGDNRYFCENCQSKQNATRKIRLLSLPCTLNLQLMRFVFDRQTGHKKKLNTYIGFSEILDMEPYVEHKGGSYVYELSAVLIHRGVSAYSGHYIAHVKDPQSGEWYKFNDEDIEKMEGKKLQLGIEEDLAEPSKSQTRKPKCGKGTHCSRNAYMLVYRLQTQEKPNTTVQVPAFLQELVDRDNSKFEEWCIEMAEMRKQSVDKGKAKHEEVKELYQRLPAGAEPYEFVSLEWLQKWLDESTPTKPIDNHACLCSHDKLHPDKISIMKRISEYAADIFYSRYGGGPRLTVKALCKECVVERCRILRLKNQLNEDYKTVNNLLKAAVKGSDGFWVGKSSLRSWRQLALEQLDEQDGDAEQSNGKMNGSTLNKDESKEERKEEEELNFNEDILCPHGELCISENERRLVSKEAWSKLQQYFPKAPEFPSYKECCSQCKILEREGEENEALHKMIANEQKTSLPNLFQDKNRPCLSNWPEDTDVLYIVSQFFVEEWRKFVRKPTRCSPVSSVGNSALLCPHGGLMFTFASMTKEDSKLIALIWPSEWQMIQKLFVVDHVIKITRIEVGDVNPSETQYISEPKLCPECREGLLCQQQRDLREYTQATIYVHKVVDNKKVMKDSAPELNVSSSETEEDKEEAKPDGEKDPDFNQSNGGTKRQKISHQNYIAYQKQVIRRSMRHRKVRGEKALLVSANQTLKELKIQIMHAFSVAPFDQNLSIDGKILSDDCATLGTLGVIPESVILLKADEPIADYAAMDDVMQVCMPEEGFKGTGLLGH
# Chain of UniProt Q9Y5T5 (Q9Y5T5 whole entry, looked up): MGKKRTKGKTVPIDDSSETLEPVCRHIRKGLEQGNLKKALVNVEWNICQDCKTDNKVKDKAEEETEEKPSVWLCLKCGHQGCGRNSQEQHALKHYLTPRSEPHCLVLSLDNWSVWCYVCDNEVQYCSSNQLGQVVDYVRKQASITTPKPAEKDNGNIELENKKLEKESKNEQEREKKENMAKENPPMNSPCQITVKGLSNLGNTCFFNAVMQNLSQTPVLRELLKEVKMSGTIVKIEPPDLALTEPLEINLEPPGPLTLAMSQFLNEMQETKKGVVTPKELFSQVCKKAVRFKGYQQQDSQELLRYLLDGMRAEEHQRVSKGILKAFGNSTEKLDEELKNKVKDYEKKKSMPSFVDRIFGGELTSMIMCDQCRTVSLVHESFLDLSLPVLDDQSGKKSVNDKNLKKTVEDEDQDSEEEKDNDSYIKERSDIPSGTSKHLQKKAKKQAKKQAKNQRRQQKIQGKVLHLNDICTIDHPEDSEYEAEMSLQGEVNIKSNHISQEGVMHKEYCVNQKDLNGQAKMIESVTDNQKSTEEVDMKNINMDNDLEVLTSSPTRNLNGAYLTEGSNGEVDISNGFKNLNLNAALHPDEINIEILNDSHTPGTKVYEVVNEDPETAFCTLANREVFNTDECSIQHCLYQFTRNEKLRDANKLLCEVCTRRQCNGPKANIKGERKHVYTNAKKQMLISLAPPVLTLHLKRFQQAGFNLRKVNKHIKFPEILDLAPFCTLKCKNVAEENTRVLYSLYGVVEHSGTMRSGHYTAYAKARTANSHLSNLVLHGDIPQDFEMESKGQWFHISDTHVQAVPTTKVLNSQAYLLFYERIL
row,Target,log2 ratio of Biotin-Ahx-Ub-VS probe labelling
1,USP46 (UniProt P62068),-0.277 (inactive)
2,USP19 (UniProt O94966),-0.209 (inactive)
3,USP9X (UniProt Q93008),-0.0295 (inactive)
4,OTUD7B (UniProt Q6GQQ9),-0.372 (inactive)
5,USP16 (UniProt Q9Y5T5),0.0263 (inactive)
6,USP48 (UniProt Q86UV5),-0.144 (inactive)
7,UniProt Q8TE49,-0.097 (inactive)
8,UniProt Q70EL2,-0.17 (inactive)

# Same assay, conditions: compound concentration: 200uM; treatment time: 3 h
row,Target,log2 ratio of Biotin-Ahx-Ub-VS probe labelling
1,USP46 (UniProt P62068),-0.261 (inactive)
2,USP19 (UniProt O94966),-0.661 (inactive)
3,USP9X (UniProt Q93008),-0.23 (inactive)
4,OTUD7B (UniProt Q6GQQ9),-0.803 (inactive)
5,USP16 (UniProt Q9Y5T5),-0.213 (inactive)
6,USP48 (UniProt Q86UV5),-0.273 (inactive)
7,UniProt Q8TE49,-0.652 (inactive)
8,UniProt Q70EL2,-1.02 (active)
